According to ChEMBL document CHEMBL3988442, “University of Dundee, Small-Polar-MMV Screening Library” (2021):
For some assays here: Results with a measured potency or affinity are listed apart.

Columns and labels:
Design in all cases: scale not given: direction of the effect not stated beside the values
[1] = biological target: Protein translocase subunit SecA (Escherichia coli (strain K12)) (UniProt P10408); experiment: Assay to Identify E. coli SecA ATPase Inhibitors; format: functional; conditions: 30 µM
[2] = biological target: T1, Ubiquitin-activating enzyme e1, putative (Leishmania donovani (strain BPK282A1)) (UniProt E9BSI1); experiment: Leishmania donovani Ubiquitin Activating Enzyme (LdE1); format: functional; conditions: 30 µM
T1 sequence (whole entry): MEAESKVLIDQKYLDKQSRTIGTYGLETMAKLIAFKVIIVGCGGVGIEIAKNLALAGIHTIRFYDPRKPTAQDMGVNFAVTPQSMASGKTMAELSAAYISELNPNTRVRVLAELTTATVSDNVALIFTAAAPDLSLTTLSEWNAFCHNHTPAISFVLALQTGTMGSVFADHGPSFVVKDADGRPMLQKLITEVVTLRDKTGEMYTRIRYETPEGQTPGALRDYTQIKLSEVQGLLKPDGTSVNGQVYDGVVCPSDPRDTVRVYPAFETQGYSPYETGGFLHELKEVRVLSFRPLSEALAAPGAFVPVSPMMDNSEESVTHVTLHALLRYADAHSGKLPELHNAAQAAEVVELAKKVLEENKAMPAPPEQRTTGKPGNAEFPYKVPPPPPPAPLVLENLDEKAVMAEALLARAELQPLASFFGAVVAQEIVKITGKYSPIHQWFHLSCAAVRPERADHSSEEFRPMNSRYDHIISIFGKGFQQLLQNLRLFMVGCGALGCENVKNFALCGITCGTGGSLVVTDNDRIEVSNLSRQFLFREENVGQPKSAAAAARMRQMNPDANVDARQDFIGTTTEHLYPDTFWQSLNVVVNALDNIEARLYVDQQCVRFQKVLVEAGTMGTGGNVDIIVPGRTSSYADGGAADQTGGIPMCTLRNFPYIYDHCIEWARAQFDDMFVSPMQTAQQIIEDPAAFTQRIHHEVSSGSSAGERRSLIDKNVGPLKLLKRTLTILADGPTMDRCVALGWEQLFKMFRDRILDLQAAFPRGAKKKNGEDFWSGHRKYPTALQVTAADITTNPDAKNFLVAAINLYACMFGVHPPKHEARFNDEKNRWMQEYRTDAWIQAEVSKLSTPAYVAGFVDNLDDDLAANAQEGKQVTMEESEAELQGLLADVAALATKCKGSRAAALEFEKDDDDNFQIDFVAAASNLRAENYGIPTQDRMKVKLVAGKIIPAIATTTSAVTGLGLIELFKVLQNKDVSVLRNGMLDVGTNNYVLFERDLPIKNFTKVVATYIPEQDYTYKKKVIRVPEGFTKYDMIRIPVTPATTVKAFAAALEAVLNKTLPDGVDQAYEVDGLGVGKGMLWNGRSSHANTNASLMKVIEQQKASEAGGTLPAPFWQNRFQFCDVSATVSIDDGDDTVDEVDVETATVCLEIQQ

[3] = biological target: AMP-activated protein kinase, AMPK (Homo sapiens) (UniProt P54646+O43741+P54619+Q9UGJ0+Q9Y478+Q13131+Q9UGI9); experiment: AMP-dependent Kinase enzyme assay. An in vitro enzyme assay that detects ADP turnover that is directly proportional to AMPK activity. This uses naive AMPK that is activated during the assay with MK-8722; format: functional; conditions: 30 µM
[4] = biological target: Sialic acid-binding Ig-like lectin 9 (Homo sapiens) (UniProt Q9Y336); experiment: Hs-Siglec9 ALPHAscreen SOP 20170721; conditions: 10 µM
Trypanosoma cruzi = experiment: Trypanosoma cruzi phosphomannomutase and mannose-1-phosphate guanylyltransferase assay; format: functional; conditions: 10 µM
[5] = biological target: T2, Arginase-2, mitochondrial (Homo sapiens) (UniProt P78540); experiment: in vitro enzyme assay to detect the production of urea directly proportional to the activity of Arginase II; format: functional; conditions: 33.3 µM; note: in the data most compounds retested in dose-response had high values
T2 sequence (whole entry): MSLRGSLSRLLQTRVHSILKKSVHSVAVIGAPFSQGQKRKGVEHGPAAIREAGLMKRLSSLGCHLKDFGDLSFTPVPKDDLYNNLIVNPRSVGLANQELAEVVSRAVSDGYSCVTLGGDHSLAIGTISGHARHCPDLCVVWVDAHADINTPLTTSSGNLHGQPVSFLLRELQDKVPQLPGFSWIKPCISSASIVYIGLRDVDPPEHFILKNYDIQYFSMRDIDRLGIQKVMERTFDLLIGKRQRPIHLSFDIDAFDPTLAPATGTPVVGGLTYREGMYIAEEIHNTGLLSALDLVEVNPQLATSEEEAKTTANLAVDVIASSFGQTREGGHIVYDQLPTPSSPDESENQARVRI

[6] = biological target: T3, Proteasome subunit beta (Trypanosoma cruzi) (UniProt O96673); experiment: Trypanosoma cruzi proteasome chymotrypsin-like activity (TcProtChymo) assay.; note: in the data most compounds retested in dose-response had high values; format: functional; conditions: 9.37 µM
T3 sequence (whole entry): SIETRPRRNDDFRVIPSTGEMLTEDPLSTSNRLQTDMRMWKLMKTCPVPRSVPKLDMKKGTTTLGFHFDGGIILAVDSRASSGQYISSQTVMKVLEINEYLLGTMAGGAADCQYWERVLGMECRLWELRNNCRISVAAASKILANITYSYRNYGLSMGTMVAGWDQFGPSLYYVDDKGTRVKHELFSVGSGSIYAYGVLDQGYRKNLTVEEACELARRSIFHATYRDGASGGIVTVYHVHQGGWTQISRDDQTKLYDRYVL

Homo sapiens = species: Homo sapiens; experiment: To identify inhibition of the IFN signalling (Jak-Stat) pathway via expression of an eGFP reporter gene under the control of an IFN-stimulated response element (ISRE) containing MxA promoter.; format: functional; conditions: 30 µM
[7] = biological target: T4, Tyrosyl-tRNA synthetase, putative (Trypanosoma cruzi (strain CL Brener)) (UniProt Q4DSP6); experiment: Trypanosoma cruzi tyrosyl tRNA synthetase (TcYRS) _High Tyrosine SOP; format: functional; conditions: 30 µM; note: in the data most compounds retested in dose-response had high values
T4 sequence (whole entry): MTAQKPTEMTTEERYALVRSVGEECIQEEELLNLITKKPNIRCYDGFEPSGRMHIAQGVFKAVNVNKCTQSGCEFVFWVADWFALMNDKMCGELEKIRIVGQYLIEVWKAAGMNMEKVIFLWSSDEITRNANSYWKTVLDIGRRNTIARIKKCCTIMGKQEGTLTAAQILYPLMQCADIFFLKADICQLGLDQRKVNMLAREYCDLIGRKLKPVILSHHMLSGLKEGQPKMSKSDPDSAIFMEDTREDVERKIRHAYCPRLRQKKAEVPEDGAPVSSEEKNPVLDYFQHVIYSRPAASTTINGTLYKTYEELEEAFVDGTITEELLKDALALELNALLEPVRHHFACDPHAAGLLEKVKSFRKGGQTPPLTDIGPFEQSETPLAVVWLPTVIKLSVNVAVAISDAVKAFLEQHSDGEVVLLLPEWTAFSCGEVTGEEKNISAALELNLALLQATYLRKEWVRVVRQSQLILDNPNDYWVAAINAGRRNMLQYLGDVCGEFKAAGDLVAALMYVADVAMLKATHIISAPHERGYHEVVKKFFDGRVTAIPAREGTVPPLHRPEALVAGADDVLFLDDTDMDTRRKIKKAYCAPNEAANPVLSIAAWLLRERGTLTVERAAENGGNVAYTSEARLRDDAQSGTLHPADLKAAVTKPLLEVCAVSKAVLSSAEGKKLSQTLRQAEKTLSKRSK

[8] = biological target: T4, Tyrosyl-tRNA synthetase, putative (Trypanosoma cruzi (strain CL Brener)); experiment: Trypanosoma cruzi tyrosyl tRNA synthetase (TcYRS) SOP; format: functional; conditions: 30 µM
[9] = biological target: Chromo domain-containing protein 1 (Saccharomyces cerevisiae (strain ATCC 204508 / S288c) (Baker's yeast)) (UniProt P32657); experiment: ScCHD-1 Enzyme Inhibition Assay; format: functional; conditions: 30 µM; note: in the data most compounds retested in dose-response had high values
Chain of Chromo domain-containing protein 1 (Saccharomyces cerevisiae (strain ATCC 204508 / S288c) (Baker's yeast)) (P32657 whole entry, the tested form may be a part): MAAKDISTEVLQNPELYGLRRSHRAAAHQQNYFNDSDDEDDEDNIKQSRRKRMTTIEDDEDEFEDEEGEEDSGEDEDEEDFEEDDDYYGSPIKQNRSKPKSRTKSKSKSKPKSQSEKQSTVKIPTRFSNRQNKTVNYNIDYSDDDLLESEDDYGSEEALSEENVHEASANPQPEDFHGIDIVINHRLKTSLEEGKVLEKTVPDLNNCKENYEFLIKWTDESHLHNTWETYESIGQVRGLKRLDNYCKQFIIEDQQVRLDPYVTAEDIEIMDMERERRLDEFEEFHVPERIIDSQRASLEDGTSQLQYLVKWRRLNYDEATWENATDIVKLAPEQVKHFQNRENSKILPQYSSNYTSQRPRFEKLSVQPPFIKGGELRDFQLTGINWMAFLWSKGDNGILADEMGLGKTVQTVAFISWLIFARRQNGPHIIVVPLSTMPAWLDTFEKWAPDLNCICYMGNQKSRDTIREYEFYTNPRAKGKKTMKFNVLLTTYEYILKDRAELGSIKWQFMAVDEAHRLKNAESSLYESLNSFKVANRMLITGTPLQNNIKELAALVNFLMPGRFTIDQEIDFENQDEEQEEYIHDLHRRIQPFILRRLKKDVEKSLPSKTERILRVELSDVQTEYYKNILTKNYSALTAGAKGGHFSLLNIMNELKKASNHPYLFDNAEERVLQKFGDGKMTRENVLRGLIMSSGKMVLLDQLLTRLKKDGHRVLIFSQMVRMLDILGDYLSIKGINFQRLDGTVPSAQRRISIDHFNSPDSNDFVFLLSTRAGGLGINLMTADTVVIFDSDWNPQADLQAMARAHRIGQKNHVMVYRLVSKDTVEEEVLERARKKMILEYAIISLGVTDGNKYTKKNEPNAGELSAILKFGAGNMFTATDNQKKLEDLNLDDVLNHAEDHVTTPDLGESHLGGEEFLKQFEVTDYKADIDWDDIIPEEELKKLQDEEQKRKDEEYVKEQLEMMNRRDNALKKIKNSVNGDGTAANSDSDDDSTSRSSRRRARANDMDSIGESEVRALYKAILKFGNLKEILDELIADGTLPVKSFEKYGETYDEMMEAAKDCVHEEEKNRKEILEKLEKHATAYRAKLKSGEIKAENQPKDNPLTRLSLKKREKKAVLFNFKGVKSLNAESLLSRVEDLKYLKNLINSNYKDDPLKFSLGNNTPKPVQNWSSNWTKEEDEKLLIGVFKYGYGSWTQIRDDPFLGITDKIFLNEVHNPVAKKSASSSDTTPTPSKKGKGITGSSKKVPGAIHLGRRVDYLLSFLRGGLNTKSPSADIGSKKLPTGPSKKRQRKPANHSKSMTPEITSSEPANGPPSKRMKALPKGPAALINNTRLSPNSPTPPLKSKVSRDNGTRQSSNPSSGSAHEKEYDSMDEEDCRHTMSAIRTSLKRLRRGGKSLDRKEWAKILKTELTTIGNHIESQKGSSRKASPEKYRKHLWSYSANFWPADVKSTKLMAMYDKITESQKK

Chain of Sialic acid-binding Ig-like lectin 9 (Homo sapiens) (Q9Y336 whole entry): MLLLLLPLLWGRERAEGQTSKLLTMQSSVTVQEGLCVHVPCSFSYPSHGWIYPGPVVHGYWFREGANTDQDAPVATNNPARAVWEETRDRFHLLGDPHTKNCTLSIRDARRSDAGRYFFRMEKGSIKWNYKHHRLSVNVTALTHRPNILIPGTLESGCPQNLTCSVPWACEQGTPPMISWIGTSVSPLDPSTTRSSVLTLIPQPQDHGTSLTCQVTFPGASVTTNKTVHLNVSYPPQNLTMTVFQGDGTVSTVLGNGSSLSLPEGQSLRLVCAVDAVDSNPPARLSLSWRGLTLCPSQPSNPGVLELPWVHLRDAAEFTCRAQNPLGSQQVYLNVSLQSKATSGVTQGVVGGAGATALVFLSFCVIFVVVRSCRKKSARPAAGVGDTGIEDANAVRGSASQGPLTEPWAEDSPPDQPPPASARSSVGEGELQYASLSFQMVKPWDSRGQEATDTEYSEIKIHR
Chain of Protein translocase subunit SecA (Escherichia coli (strain K12)) (P10408 whole entry): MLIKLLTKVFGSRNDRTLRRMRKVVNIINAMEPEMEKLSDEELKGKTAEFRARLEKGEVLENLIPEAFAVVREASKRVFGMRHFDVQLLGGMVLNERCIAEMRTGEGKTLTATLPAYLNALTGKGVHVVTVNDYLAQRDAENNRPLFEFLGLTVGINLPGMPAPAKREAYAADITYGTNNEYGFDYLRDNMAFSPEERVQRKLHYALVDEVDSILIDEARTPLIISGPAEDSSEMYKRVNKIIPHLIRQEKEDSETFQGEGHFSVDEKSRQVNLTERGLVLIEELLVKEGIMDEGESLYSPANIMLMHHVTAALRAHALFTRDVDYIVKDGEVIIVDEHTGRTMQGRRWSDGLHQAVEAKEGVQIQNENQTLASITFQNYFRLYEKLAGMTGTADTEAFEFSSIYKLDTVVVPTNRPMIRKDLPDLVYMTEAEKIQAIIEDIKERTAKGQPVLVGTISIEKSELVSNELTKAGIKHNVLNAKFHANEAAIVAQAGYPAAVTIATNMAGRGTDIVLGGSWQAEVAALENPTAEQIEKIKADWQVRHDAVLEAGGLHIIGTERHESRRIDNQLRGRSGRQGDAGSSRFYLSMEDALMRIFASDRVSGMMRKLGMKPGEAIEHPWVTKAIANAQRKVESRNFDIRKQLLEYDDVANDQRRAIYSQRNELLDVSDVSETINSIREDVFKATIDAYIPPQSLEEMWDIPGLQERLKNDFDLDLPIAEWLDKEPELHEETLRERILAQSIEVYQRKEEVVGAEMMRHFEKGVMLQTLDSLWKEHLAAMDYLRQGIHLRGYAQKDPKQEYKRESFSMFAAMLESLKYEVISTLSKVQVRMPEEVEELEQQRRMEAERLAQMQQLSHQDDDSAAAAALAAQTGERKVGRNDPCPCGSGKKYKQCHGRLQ

Compound	Percent Effect [1] [%]	Percent Effect [2] [%]	Percent Effect [3] [%]	Percent Effect [4] [%]	Percent Effect (Trypanosoma cruzi) [%]	Percent Effect [5] [%]	Percent Effect [6] [%]	Percent Effect (Homo sapiens) [%]	Percent Effect [7] [%]	Percent Effect [8] [%]	Percent Effect [9] [%]
CS(=O)(=O)NCCCN1CCCCC1c1cc2ccccc2[nH]1 (configuration not stated)	-6.23	15.2	-13	11.7	8.03	-7.22	5.65	-8.5	1.48	16.5	-7.23
CN(Cc1cnn(C)c1)C(=O)NC1CCN(Cc2ccccn2)CC1	-4.71	15.6	2.19	-0.77	-8.99	0.356	4.22	15.9	3.88	7.32	-3.83
CCc1ccc(CNC(=O)N2CCN(Cc3cc(C)no3)CC2)s1	-3.56	15.8	7.06	-6.42	-9.24	-1.08	17.2	13.6	2.46	6.17	-7.04
CCc1noc(CN2CCCC2c2noc(C3CC3)n2)n1 (configuration not stated)	0.214	21.6	-11.2	-6.88	3.68	-10	12.8	19.7	9.36	18.5	-9.57
CC(C)(C)n1ncc2c1CCCC2NCc1cccc2c1OCO2 (configuration not stated)	-2.65	-1.27	2.85	2.62	-4.41	6.24	10.1	12.2	1.04	-5.06	-10.4
Cc1cc(S(=O)(=O)N2CCCc3cc(F)cc(F)c32)sc1C(=O)O	-9.52	-2.67	2.83	0.801	-6.33	-2.6	9.59	7.51	-14.8	-18.5	-5.34
O=C(NC1(c2nnn(Cc3ccncc3)n2)CCCC1)c1ccccc1	-6.65	2.67	-7.02	6.6	1.85	0.521	-25.6	-24.1	7.1	16.1	-2.08
C=C1c2ccccc2C(=O)N1CCC(=O)N1CCNC(=O)C1	-2.89	15.8	-1.19	3.39	-2.07	6.51	29.6	-7.94	6.37	17.1	-3.42
Cc1nn(C)c(C)c1CC(=O)N1CCC(N(C)c2cccnn2)CC1	0.112	15.8	0.809	-2.31	-2.82	4.98	10.5	42.1	3.43	4.88	-9.53
Cn1ccnc1CN(CCCO)C1CCCc2ccccc21 (configuration not stated)	-5.87	5.26	3.03	9.71	0.876	-2.37	3.55	18.1	3.19	7.79	-0.447
O=C(c1ccccc1-c1ccccc1)N1CCOC2(CNCCOC2)C1 (configuration not stated)	-2.01	8.11	-0.846	7.99	0	4.76	17.9	1.86	5.82	14.6	-1.37
CC(NC(N)=O)C(=O)N(C)CCCc1cc(-c2ccccc2)no1 (configuration not stated)	-3.18	2.7	7.96	-4.86	-10.1	-1.29	9.34	25	3.96	6.1	0.208
Cc1cccc(NC(=O)CNC(=O)Cn2ncc(Cl)c(Cl)c2=O)c1C	-1.81	0	26	2.69	-8.4	0	16.6	23.8	11.9	-1.22	7.2
Cc1cc(C)n(C2CCCN(C(=O)C3=NN(C)C(=O)CC3)C2)n1 (configuration not stated)	-0.53	18.9	-18.2	-2.77	5	-12.8	11.9	23.2	8.37	25.9	-9.84
CC(NC(=O)c1cc(-c2cccc(Cl)c2)no1)C(=O)N1CCCC1 (configuration not stated)	-2.69	0	16.6	-3.21	-5.16	-2.37	7.19	-1.32	2.13	0	-4.18
CCOC(C)c1nc(CN2CCNCC2)cs1 (configuration not stated)	-3	-8.11	-1.11	0.0763	-3.09	-5.24	6.21	14.6	-1.59	-4.88	-3.79
CS(=O)(=O)NC[C@]12COC[C@H]1CN(C(=O)c1ccccc1)C2	-1.33	-52	-0.526	9.67	-4.63	0.645	-1.22	11.1	-79.4	-147	-6.34
Cc1ccc(N2CCCC(NCc3ccc(C)o3)C2)nn1 (configuration not stated)	-0.735	6.33	1.51	-2.46	4	-1.5	28.8	-8.15	5.21	10.1	-15.2
CCc1nc(CN(C(C)=O)C2CCN(CCc3cnn(C)c3)C2)no1 (configuration not stated)	-2.36	27.9	-1.95	-9.07	-0.85	3.04	0.901	22.4	-19.2	16.5	-7.18
CC(C)=CCN1CCOC(Cn2nc(C)cc2C)C1 (configuration not stated)	2.83	18.4	3.22	-4.58	-8.27	-1.92	16.7	8.7	3.43	17.1	-11.3
Cc1cccnc1NC(=O)NC(C)Cn1cccn1 (configuration not stated)	-8.41	10.4	7.9	3.8	-5.62	1.78	0.845	23.3	3.88	2.44	-4.43
CCCn1nc2c(cc1=O)CN(Cc1nc(CCOC)no1)CC2	-1.92	0	-119	-3.46	-0.781	0.417	10.6	-1.9	-7.92	-6.1	-7.2
